In PubChem BioAssay AID2244 (Southern Research Specialized Biocontainment Screening …, 2010):
Results with a measured potency or affinity are listed apart. Unmarked numbers belong to inactive results.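 How the source made its calls: active means viability below 70% at one or more tested concentrations; inactive means viability above 70% at every concentration.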

Experiment: Vero E6 cell cytotoxicity, SAR follow-up, cytotoxicity control for West Nile virus antiviral project, synthesized analogs (AID 2244)
Settings: CellTiter-Glo luminescence, 72 h, hits give low values; at 40 µM unless noted
Work on COc1ccccc1NC(=O)CSc1nc2ccccc2c(=O)n1-c1ccc(F)cc1 yielded a minimum viability of 78.4%. For CCOC(=O)C1(Cc2ccccc2C(F)(F)F)CCN(C2CCN(C(C)=O)CC2)CC1, the minimum viability was 87% [at 80 µM]. Molecule Cc1ccc2nc3n(c(=O)c2c1)CCC3 has a minimum viability of 76.4% [at 0.078 µM]. With O=c1c2cccc(Cl)c2nc2n1CCC2 the minimum viability was 79.7% [at 5 µM]. In the case of COc1cccc(-n2c(SCC(=O)Nc3ccc4c(c3)CCC4)nc3ccccc3c2=O)c1, the minimum viability is reported as 74.6%. Work on CC1CC(C)CN(C(=O)CSc2nc3ccccc3c(=O)n2-c2ccc(F)cc2)C1 (stereo not given) yielded a minimum viability of 74.6%. In the case of COc1ccc(-c2csc(N(C)C(=O)c3ccccc3Cl)n2)cc1, the minimum viability is reported as 78.5%. In the case of O=[N+]([O-])c1ccc2c(c1)C(O)N1CCCC1=N2 (stereo not given), the minimum viability is reported as 76.7% [at 0.078 µM]. Cc1cccc2c(=O)n3c(nc12)CCC3 gave a minimum viability of 75.1% [at 0.078 µM]. In the case of CC(=O)Nc1ccc2nc3n(c(=O)c2c1)CCC3, the minimum viability is reported as 79.7% [at 0.625 µM]. O=c1c2cc(I)ccc2nc2n1CCC2 gave a minimum viability of 72.6%. In the case of O=c1c2cc([N+](=O)[O-])ccc2nc2n1CCC2, the minimum viability is reported as 78.7%. With CC1(O)c2cc(Br)ccc2N=C2CCCN21 (stereo not given) the minimum viability was 74.6% [at 0.156 µM]. In the case of c1ccc2c(c1)CN1CCCC1=N2, the minimum viability is reported as 89.1% [at 20 µM]. Work on Cc1cccc2nc3n(c(=O)c12)CCC3 yielded a minimum viability of 78.3% [at 0.625 µM]. COc1ccc(NC(=O)CSc2nc3ccccc3c(=O)n2-c2ccc(F)cc2)cc1 gave a minimum viability of 70.1%. O=C(CSc1nc2ccccc2c(=O)n1-c1ccc(F)cc1F)Nc1ccc(N2CCOCC2)cc1 gave a minimum viability of 70.7%. In the case of O=c1c2c(F)cccc2nc2n1CCC2, the minimum viability is reported as 80.3% [at 2.5 µM]. With COc1ccc(-c2csc(N(CCCBr)C(=O)c3ccccc3Cl)n2)cc1 the minimum viability was 70.2%. Molecule Nc1ccc2nc3n(c(=O)c2c1)CCC3 has a minimum viability of 76.6%.
